{"source": "PubChem BioAssay AID686964", "about": "(The Scripps Research Institute Molecular Screening Center, 2013)", "note": "In all, about 370,000 compounds went through this assay and about 1,100 (0.3%) were called active. No stated cut-off is given here; in the data, active means inhibition above about 13%; inactive means the rest. Many of the other results were omitted from the sample, so actives are more common in it than they were.", "data": [{"target": "Methyl-CpG-binding domain protein 2 (Homo sapiens) (UniProt Q9UBB5)", "sequence (Q9UBB5 whole entry, looked up, the tested form may be a part)": "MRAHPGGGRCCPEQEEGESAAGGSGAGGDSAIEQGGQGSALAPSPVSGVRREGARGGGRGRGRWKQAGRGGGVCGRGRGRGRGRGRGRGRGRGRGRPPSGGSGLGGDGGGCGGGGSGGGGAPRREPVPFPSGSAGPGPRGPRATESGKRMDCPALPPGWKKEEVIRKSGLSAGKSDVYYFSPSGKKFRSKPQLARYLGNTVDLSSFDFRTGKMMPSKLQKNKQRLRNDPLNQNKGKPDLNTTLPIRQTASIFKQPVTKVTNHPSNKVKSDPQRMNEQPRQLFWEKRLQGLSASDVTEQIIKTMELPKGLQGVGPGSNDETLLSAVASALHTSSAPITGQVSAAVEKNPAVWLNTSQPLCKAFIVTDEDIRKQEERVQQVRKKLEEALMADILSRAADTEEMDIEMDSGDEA", "assay": "MBD2-DBD methyl-oligonucleotide interaction blockers – biochemical, TR-FRET, DNA-binding domain, human, primary screen (AID 686964)", "conditions": "MBD2 binding to methylated oligonucleotide, at 4.4 µM, stronger effect = higher value", "values": [{"compound": "CCOC(=O)CCP(=O)(O)C(O)(c1ccccc1)c1ccccc1", "inhibition": "28.3% (active)"}, {"compound": "COC(=O)c1cc2c(c3c4ccccc4n(S(=O)(=O)c4cccc(C)c4)c13)C(=O)N(Cc1ccccc1)C2", "inhibition": "0.83% (inactive)"}, {"compound": "Cc1c(NS(=O)(=O)c2cccc(C(=O)Nc3ccc(SC(F)F)cc3)c2)c(=O)n(-c2ccccc2)n1C", "inhibition": "7.59% (inactive)"}, {"compound": "Cc1cc(C)c2nc(-c3cccnc3)cc(C(=O)Nc3ccc(S(=O)(=O)Nc4onc(C)c4C)cc3)c2c1", "inhibition": "-1.74% (inactive)"}, {"compound": "COc1cccc(/C=C2\\CC3(OC(C)=O)CCCN2C3)c1", "note": "(configuration not stated)", "inhibition": "1.18% (inactive)"}, {"compound": "O=C(Cc1ccc(Br)cc1)NCCN1CCOCC1", "inhibition": "-0.23% (inactive)"}, {"compound": "COC(=O)c1ccc2nc(-c3cccc(Br)c3)c(Cc3ccc(OC)cc3C)n2c1", "inhibition": "14.9% (active)"}, {"compound": "O=C1NC(=O)C(c2ccc(Cl)cc2)N1", "note": "(configuration not stated)", "inhibition": "0.89% (inactive)"}, {"compound": "COc1ccc(OCCCC(=O)Nc2cccc(S(=O)(=O)N3CCCCCC3)c2)cc1", "inhibition": "-2.96% (inactive)"}, {"compound": "COc1cc(/C=C/C(=O)n2cnc3ccccc32)cc(OC)c1OC", "inhibition": "-1.66% (inactive)"}, {"compound": "CCCC[C@H](C(=O)N(CC)c1ccccc1)[C@@H](O)c1ccc2ccccc2c1", "inhibition": "-3.72% (inactive)"}, {"compound": "COc1ccc(COC[C@H](CC(C)C)N2CCN(C(=O)c3cccc(C(F)(F)F)c3)CCC2=O)cc1", "inhibition": "13.4% (active)"}, {"compound": "COC(=O)[C@]12C[C@H](CC(=O)NCc3ccccc3)C(=O)N(CCc3ccc(OC)c(OC)c3)C1=C[C@H](C(C)(C)C)O[C@@H]2C", "inhibition": "1.88% (inactive)"}, {"compound": "O=C(O)CCn1c(O)c(C=C2N=c3ccccc3=N2)sc1=S", "inhibition": "-4.63% (inactive)"}, {"compound": "CCC(=O)OCCCN1C(=O)CCC12CCC(c1ccccc1)CC2", "note": "(configuration not stated)", "inhibition": "3.38% (inactive)"}, {"compound": "CCOc1ccc(S(=O)(=O)N2CCC(C(=O)NCc3ccccn3)CC2)cc1Cl", "inhibition": "-0.81% (inactive)"}, {"compound": "COc1ccccc1C(=O)NCC(=O)OCC(=O)NNC(=O)c1ccc(Br)cc1", "inhibition": "-6.8% (inactive)"}, {"compound": "COCCN1CCN(C(=O)c2cc(COc3ccc(F)cc3Cl)on2)CC1", "inhibition": "2.22% (inactive)"}, {"compound": "COC(=O)c1ccc2nc(-c3ccc(F)cc3)c(Cc3ccc(C)cc3)n2c1", "inhibition": "3.12% (inactive)"}, {"compound": "COC(=O)Cc1ccc(OC2(C)CCN(Cc3ccc4c(c3)OCCO4)C2)cc1", "note": "(configuration not stated)", "inhibition": "5.04% (inactive)"}, {"compound": "CCCC(C(=O)OCCN(CC)CC)(c1ccccc1)c1ccccc1", "inhibition": "0.72% (inactive)"}, {"compound": "CCOc1ccccc1CN1CCN(C2CCC2)CC1CCO", "note": "(configuration not stated)", "inhibition": "-1.77% (inactive)"}, {"compound": "COc1cccc(CNC(=O)CNS(=O)(=O)c2ccc3nc(C)sc3c2)c1OC", "inhibition": "3.15% (inactive)"}, {"compound": "CCCCCCCCN1C(=O)[C@@H](CC(=O)NCc2ccccc2)C[C@@]2(C(=O)OC)C1=C[C@H](C(C)(C)C)O[C@@H]2C", "inhibition": "3.75% (inactive)"}, {"compound": "CCOc1ccc(N(CC(=O)NCCOc2ccccc2OC)S(=O)(=O)c2ccccc2)cc1", "inhibition": "15.1% (active)"}, {"compound": "Cc1cc(C)c2nc(-c3ccco3)cc(C(=O)O)c2c1", "inhibition": "13.2% (active)"}, {"compound": "O=C(O)Cn1cnc2c(NCc3ccccc3)ncnc21", "inhibition": "-3.02% (inactive)"}, {"compound": "COc1ccc(S(=O)(=O)N2CCOCC2)cc1NC(=O)c1ccc(OCC(C)C)c(OC)c1", "inhibition": "0.42% (inactive)"}, {"compound": "CCOc1cc(-c2noc(CCCC(=O)NC3CCCCC3)n2)ccc1OC", "inhibition": "20.2% (active)"}, {"compound": "CC1CCCCC12NC(=O)N(CC(=O)Nc1ccc(S(=O)(=O)Nc3ncccn3)cc1)C2=O", "note": "(configuration not stated)", "inhibition": "5.36% (inactive)"}, {"compound": "C[C@@H]1CN([C@@H](C)CO)C(=O)c2cccc(NC(=O)Nc3cccc4ccccc34)c2O[C@H]1CN(C)S(=O)(=O)c1ccccc1F", "inhibition": "-5.98% (inactive)"}, {"compound": "COc1ccc(Cn2cc(CN3[C@@H](CC(C)C)COc4cc(Br)ccc4S3(=O)=O)nn2)cc1", "inhibition": "0.36% (inactive)"}, {"compound": "CCn1cc(C(=O)N2CC(C)CC(C)C2)c(=O)c2cc(S(=O)(=O)N3CCCC3)ccc21", "note": "(configuration not stated)", "inhibition": "-7.45% (inactive)"}, {"compound": "COC(=O)C(=Nc1ccccc1)/C(C(=O)C(=O)N(C)c1ccccc1)=C(\\O)c1ccc(Cl)cc1", "inhibition": "-5.32% (inactive)"}, {"compound": "Cc1ccc(CN2CCNC(=O)C2CC(=O)NCc2csc(C(C)C)n2)cc1", "note": "(configuration not stated)", "inhibition": "0.13% (inactive)"}, {"compound": "COCCNC(=S)c1ccc(OC)cc1", "inhibition": "0.26% (inactive)"}, {"compound": "C[C@H](O)[C@@H]1CN2CCc3ccc(-c4ccc5c(c4)OCO5)cc3[C@@H]2C[C@@H]1N(C)C(=O)C1CCCCC1", "inhibition": "-1.38% (inactive)"}, {"compound": "COc1ccccc1OCC(=O)Nc1c2c(nn1-c1ccc(F)cc1)CS(=O)(=O)C2", "inhibition": "-1.49% (inactive)"}, {"compound": "CC(=O)c1ccccc1NC(=O)COC(=O)C1COc2ccccc2O1", "note": "(configuration not stated)", "inhibition": "28.3% (active)"}, {"compound": "COC(=O)c1ccc2nc(C3CCCCC3)c(Cc3cccc(F)c3)n2c1", "inhibition": "19% (active)"}, {"compound": "Cc1cccc(CN2CCN(C3CN(Cc4cn(Cc5ccccc5F)nn4)S(=O)(=O)C3)CC2)c1", "note": "(configuration not stated)", "inhibition": "5.03% (inactive)"}, {"compound": "CCOC(=O)N1CCN(C(=O)C[C@@H]2C(=O)N(CCc3ccc(Cl)cc3)C3=CCCC[C@]32C(=O)OCC)CC1", "inhibition": "-2% (inactive)"}, {"compound": "CCOC(=O)C1C(=O)OC2(CCCC2)C1C(=O)OCC", "note": "(configuration not stated)", "inhibition": "19.3% (active)"}, {"compound": "COc1ccc(Cn2cc(COC(=O)N(C)Cc3ccccc3)nn2)cc1", "inhibition": "1.89% (inactive)"}, {"compound": "CCOC(=O)c1ccccc1NC(=O)COC(=O)CCC(=O)N1CCOCC1", "inhibition": "3.48% (inactive)"}, {"compound": "O=C(NCCc1c[nH]c2ccccc12)OCc1cn(-c2c(F)cccc2F)nn1", "inhibition": "-6.28% (inactive)"}, {"compound": "CCn1c2ccccc2c2cc(NC(=O)CSc3nnc(-c4ccccc4)n3-c3ccc(C)cc3)ccc21", "inhibition": "1.63% (inactive)"}, {"compound": "CC(C)(C)NC(=O)COC(=O)c1cc(Cl)ccc1[N+](=O)[O-]", "inhibition": "-1.21% (inactive)"}, {"compound": "NC(=O)c1ncn([C@@H]2O[C@H](C(=O)O)[C@@H](O)[C@H]2O)n1", "inhibition": "2.1% (inactive)"}, {"compound": "CCCC1CCC2(CCCN2CCOC(=O)NCc2ccccc2)CC1", "note": "(configuration not stated)", "inhibition": "3.95% (inactive)"}, {"compound": "COc1nc(N(C)C)nc(N2CC(=O)N(CCNS(=O)(=O)c3ccc(C)cc3)C2=N)n1", "inhibition": "15.6% (active)"}, {"compound": "CCOC(=O)C1CCN(C(=O)C(C)(C)NC(=O)Nc2ccccc2Cl)CC1", "inhibition": "1.47% (inactive)"}, {"compound": "O=C(NCc1ccc(Cl)cc1)C1CCCN(c2nc3ccccc3o2)C1", "note": "(configuration not stated)", "inhibition": "-3.29% (inactive)"}, {"compound": "Cc1cc(NCCc2c[nH]c3ccccc23)ccc1Oc1cccnc1", "inhibition": "-2.55% (inactive)"}, {"compound": "CCOc1cc(-c2noc(CCC(=O)N3CCOCC3)n2)ccc1OC", "inhibition": "-5.56% (inactive)"}, {"compound": "Cc1ccccc1C(=O)N[C@H](C(=O)N1CCC[C@H]1C(=O)NCc1ccccc1)C(C)C", "inhibition": "-4.41% (inactive)"}, {"compound": "Cc1ccc(-c2nc3c(Cl)cc(C(F)(F)F)cn3c2Cc2cccc(Cl)c2)cc1", "inhibition": "-2.87% (inactive)"}, {"compound": "COc1cc(NC(=O)C2CCCN(S(=O)(=O)c3ccc(C(C)(C)C)cc3)C2)cc(OC)c1", "note": "(configuration not stated)", "inhibition": "-0.54% (inactive)"}, {"compound": "CCc1c(-c2ccc(F)cc2)ncn1Cc1cccc(-c2ccccc2)c1", "inhibition": "1.61% (inactive)"}, {"compound": "C=CS(=O)(=O)N(Cc1nnn(Cc2ccccc2)c1Br)[C@H](C(=O)OC)C(C)C", "inhibition": "-4.08% (inactive)"}, {"compound": "Cc1c(NS(=O)(=O)c2cc(C(=O)NCCc3ccc(F)cc3)cc(Cl)c2Cl)c(=O)n(-c2ccccc2)n1C", "inhibition": "26.3% (active)"}, {"compound": "CCCCNC(=O)C[C@H]1C(=O)N(Cc2ccc(OC)cc2)C2=CCCC[C@@]21C(=O)OCC", "inhibition": "-1.99% (inactive)"}, {"compound": "COc1ccccc1C(=O)NNC(=O)CCN1C(=O)/C(=C\\c2ccccc2)SC1=S", "inhibition": "13.2% (active)"}, {"compound": "O=C(C[C@H]1C(=O)N(c2ccc(F)c(F)c2)C[C@@H]1Cc1ccccc1)Nc1ccccc1", "inhibition": "5.88% (inactive)"}, {"compound": "CCN(CC)S(=O)(=O)c1cc(C(=O)Nc2ccccn2)ccc1C", "inhibition": "2.21% (inactive)"}, {"compound": "CO/N=C(/CS(=O)(=O)c1ccc(Br)cc1)c1ccc(OC)cc1", "inhibition": "14% (active)"}, {"compound": "Cc1ccc(N(C(=O)c2snc(C(N)=O)c2N)C(C(=O)NCC2CCCO2)c2c[nH]c3ccccc23)cc1", "note": "(configuration not stated)", "inhibition": "0.5% (inactive)"}, {"compound": "Cc1nc(S(=O)(=O)c2ccc(Br)cc2)nc2c1CCC2", "inhibition": "1.36% (inactive)"}, {"compound": "O=c1ccc2c(-c3ccccc3S(=O)(=O)O)c3ccc(O)c(O)c3oc-2c1O", "inhibition": "97.2% (active)"}, {"compound": "Nc1ccn([C@@H]2O[C@H](C(=O)N[C@H]3CCCCNC3=O)[C@@H](O)[C@H]2O)c(=O)n1", "inhibition": "-2.88% (inactive)"}, {"compound": "O=C(c1ccc(F)cc1)c1c[nH]c(C(=O)NCc2cccnc2)c1", "inhibition": "4.31% (inactive)"}, {"compound": "COc1nc(Oc2ccc(=O)n(C)n2)nc(N(C)C)n1", "inhibition": "-3.73% (inactive)"}, {"compound": "O=S(=O)(c1ccccc1)N1CCC(c2ccccc2)CC1", "inhibition": "0.43% (inactive)"}, {"compound": "Cc1ccc(C)c(NC(=O)c2ccc(OC(=O)c3ccco3)cc2)c1", "inhibition": "19.6% (active)"}, {"compound": "CCC(CC)C(C(=O)NC1CCCC1)N1CCN(c2cc(C)nc3ccccc23)CC1", "note": "(configuration not stated)", "inhibition": "-3.59% (inactive)"}, {"compound": "CCOC(=O)C1CCCN(C(=O)c2ccc(N(C)C)cc2)CC1", "note": "(configuration not stated)", "inhibition": "7.99% (inactive)"}, {"compound": "C[C@@H]1ON(C)[C@H]2C[C@H]3c4cc(N5CCOCC5)ccc4CCN3C[C@@H]12", "inhibition": "-5.34% (inactive)"}, {"compound": "Cc1cc(C)nc(NC(=S)N2CCN(c3ccc(C(F)(F)F)cn3)CC2)c1", "inhibition": "-0.18% (inactive)"}, {"compound": "CN[C@H]1C[C@H]2c3cc(N4CCOCC4)ccc3CCN2C[C@H]1[C@H](C)O", "inhibition": "-5.62% (inactive)"}, {"compound": "O=C(Nc1cc(F)cc(F)c1)OC1CCC12CCC(c1ccccc1)CC2", "note": "(configuration not stated)", "inhibition": "0.3% (inactive)"}, {"compound": "Nc1ccccc1C(=O)NC1CCCCNC1=O", "note": "(configuration not stated)", "inhibition": "16.1% (active)"}, {"compound": "O=C1CCC2(CCC(c3ccc(Cl)cc3)CC2)N1CCO", "note": "(configuration not stated)", "inhibition": "-0.8% (inactive)"}, {"compound": "Cc1cc(C)c(S(=O)(=O)NCC2CCC(C(=O)NCc3ccc4c(c3)OCO4)CC2)c(C)c1", "note": "(configuration not stated)", "inhibition": "1.75% (inactive)"}, {"compound": "Cc1cccc(CN2CCN(C3CN(Cc4ccccc4)S(=O)(=O)C3)CC2)c1", "note": "(configuration not stated)", "inhibition": "1.18% (inactive)"}, {"compound": "CCOc1ccc(N(CC(=O)NCCc2ccc(F)cc2)S(=O)(=O)c2ccccc2)cc1", "inhibition": "4.6% (inactive)"}, {"compound": "C[C@H](C(=O)N(C)c1ccccc1)[C@@H](O)c1ccc(Cl)cc1", "inhibition": "-1.32% (inactive)"}, {"compound": "CN(C)CCNC(=O)Cc1ccc([N+](=O)[O-])cc1", "inhibition": "-0.79% (inactive)"}]}]}
